According to PubChem BioAssay AID493073 (Broad Institute, 2011):
In all, about 1,200 compounds went through this assay and about 810 (68%) were called active. How the calls were made is not given here. So high a share suggests a set chosen from earlier hits. The list is a sample of the results. Measured potencies and affinities stand elsewhere.

experiment: reducers of TRPM1 reporter luminescence, concentration series – cell-based, SK-MEL-5, cherry-picked, set 3, MITF inhibitor project, dose response (AID 493073); settings: SK-MEL-5 TRPM1 promoter luciferase, 24 h; series mostly up to 35 µM

outcome, inactive:
COCCNC(=O)c1cc2sc3ccccc3c2s1, FC(F)(F)Oc1ccc(-c2cn3cccnc3n2)cc1, O=C(CNC(=O)c1ccc(Br)cc1)c1ccccc1, Clc1ccccc1CSc1nnc(-c2ccncc2)o1, Cc1ccc(C(=O)Nc2nc3ccc(Cl)cc3s2)o1, Cc1ccc2nc(NC(=O)c3ccc(Br)o3)sc2c1, O=C(Nc1nc2ccccc2s1)Nc1ccc(F)cc1F, COC(=O)c1ccc(COc2ccc(C)cc2[N+](=O)[O-])o1, Cc1cc(NC(=O)c2ccc(Cl)cc2Cl)no1, COc1ccc2oc3ccc(OC)cc3c(=O)c2c1, O=C(Nc1cccnc1Cl)c1cc(-c2ccco2)on1, CC1CCN(c2ccc(NC(=O)c3cccnc3)cc2)CC1, NNC(=O)Cn1c(SCc2ccccc2)nc2ccccc21, COC(=O)c1ccc(COc2ccc3c(c2)CCC3)o1, O=C(Nc1nc2ccsc2c(=O)s1)C1CCC1, O=C(O)C1CCN(C(=O)OCc2ccccc2)CC1, Clc1ccc(-c2nc(-c3ccncc3)no2)c(Cl)c1, Fc1ccccc1-c1nc(-c2ccncc2)no1, Cc1ccc(-c2nc(-c3ccncc3)no2)cc1C, CCOc1ccccc1-c1nc(-c2ccc(C)nc2OC)no1, O=C(Nc1ccc(Cl)cc1)C1C2CCCCC21 (stereo not drawn), Cc1ccc(SCCC(=O)N2CCC(C)CC2)cc1, N/C(=N\OC(=O)c1ccccc1Cl)c1cccc([N+](=O)[O-])c1, N/C(=N\OC(=O)c1ccncc1)c1cccc([N+](=O)[O-])c1, CCn1c(=O)c(C(=O)NCc2ccccc2Cl)c(O)c2ccccc21, Cc1ccc(SCc2cn3cc(Cl)ccc3n2)cc1, N/C(=N\OC(=O)c1cccc(F)c1)c1cccc([N+](=O)[O-])c1, Cc1ccccc1OCc1nc2c3cnn(C)c3ncn2n1, CC(C)(C)c1ccc(OCCn2ccccc2=O)cc1, Cc1ccc(OCCNCc2ccccc2)c(C)c1, COc1ccc(NC(=O)c2cc(-c3ccccc3Cl)on2)cc1, O=C1c2ccccc2C(=O)N1CCOc1ccccc1, CC(C)c1nnc(NC(=O)CCC2CCCCC2)s1, CC(C)(C)C1CCC(OC(=O)CN2CCCCC2)CC1 (stereo not drawn), COc1ccc(C2C(C#N)=C(N)Oc3c2oc(CO)cc3=O)cc1 (stereo not drawn), O=C(Nc1ccc2ncccc2c1)c1ccccc1Br, CC(=O)c1ccc(N/C=C/C(=O)c2ccc(Br)cc2)cc1, Oc1ccccc1/C=N/Nc1cccc2cccnc12, Cc1ccc2nc(Cc3ccc(N)cc3)oc2c1, CCOc1ccccc1NC(=O)C1C2CCC(O2)C1C(=O)O (stereo not drawn), COc1ccc(-c2cc(-c3ccc(OC)c(OC)c3)n[nH]2)c(O)c1, COc1ccc(C(=O)NCC(=O)c2ccccc2)cc1, COc1ccc(C(=O)NCCSc2ccccc2C)cc1, COc1cccc(CNc2nc3ccccc3n2C)c1O, Cc1cc(C(F)(F)F)c2c(N)c(C(=O)Nc3cc(C)on3)sc2n1, Cc1cc(C)c2c(N)c(C(=O)N/N=C/c3ccccc3)sc2n1, CCc1cc(C=NC2CCCCC2)c(O)s1, Cc1ccccc1NCc1nc2ccccc2n1C, O=C(NCc1ccco1)c1ccc(COCC(F)(F)F)cc1, CN(C)c1ccc(/C=C/c2cccc[n+]2[O-])cc1, Cc1ccc(O)c(NC(=O)c2ccc3c(c2)C(=O)N(CC(C)C)C3=O)c1, Clc1nccnc1N/N=C/c1ccc(Br)cc1, N/C(=N\OC(=O)Cc1cccs1)c1ccccc1, COc1cccc(/C=N/NC(=O)c2cccs2)c1, COc1cccc(-c2ccc3c(N)c(C(=O)NC4CC4)sc3n2)c1, O=C(NC1CCCCC1)c1cc2cc(Br)ccc2o1, O=C(NC1CCCCCC1)c1cc2ccccc2oc1=O, N#C/C(C(=O)c1ccccc1)=C1/CCCCCN1, CCOc1ccc(N=C(C)C2=C(O)c3ccccc3C2=O)cc1, Cn1c(COc2ccccc2Br)nc2ccccc21, NC(=O)c1c(NC(=O)c2cccnc2)sc2c1CCCCC2, CCOc1cc(/C=N/N=C(N)N)ccc1OCc1ccc(Cl)cc1, Cc1ccc(COc2ccc(C)nc2[N+](=O)[O-])cc1, O=C(Nc1ccc(Cl)cc1)N1CC=CCC1, CC(C)(CO)NC(=O)c1ccc2nc(Cc3cccc(Cl)c3)oc2c1, Cc1ccc(C(=O)c2coc3ccc(O)c(Cl)c23)cc1, OCc1ccc(N=Nc2ccccc2)cc1, Cc1ccc(OCCCCN2CCCCC2)c(Br)c1, O=C(Cc1cccs1)NCc1ccc(Cl)cc1Cl, O=C(CCC(=O)c1ccc[nH]1)c1ccc(Cl)cc1, COc1nc(NC2CCCCC2)nc(NC(C)(C)C)n1, C#Cc1cccc(NC(=O)CSc2nnc(-c3ccc(C(F)(F)F)cn3)o2)c1, Cn1c(COc2ccccc2)nc2ccccc21, COc1ccc(NCc2nc3ccccc3n2C)cc1, COc1cc(CN2CCC(C(=O)NCCC(C)C)CC2)ccc1OCc1ccccc1, COc1ccc(C(=O)Nc2ccc3c(c2)OCCO3)cc1Br, COc1cccc(/C=C/C(=O)c2ccc3c(c2)OCCO3)c1OC, COc1ccc(N(CC(=O)NCC2CCCO2)S(=O)(=O)c2ccccc2)cc1OC (stereo not drawn), CC(=O)Nc1cccc(-c2nnc(-c3ccccc3)o2)c1, O=C(CN1CCCCC1)Nc1scc2c1c(=O)oc1ccccc12, CCN(CC)CCNC(=O)C1CCN(S(=O)(=O)c2c(C)noc2/C=C/c2ccccc2F)CC1, Cc1cc(/C(N)=N/OC(=O)Nc2ccc(Cl)cc2)no1, Cc1cccc(NC(=O)c2cnn(-c3ccccc3)c2C)c1C
